Source: PubChem BioAssay (several laboratories)
C8 TRAIL sens = caspase-8 TRAIL sensitization. inhibition (viability loss, TRAIL sensitization), % at 10 µM. NB7+C8 cells + TRAIL, ATPlite viability luminescence. 360,000 tested, 1% active;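 active means compounds causing at least 50% loss of cell viability in the single-dose screen, relative to plate controls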
PPC-1+TRAIL kill = compounds killing PPC-1 cancer cells with TRAIL present (potentiator screen, no TRAIL-free arm); 220,000 tested, 0.41% active; PPC-1 cells + TRAIL, ATPLite viability luminescence; cell killing (% activity), % at 4 µM or 5 µM;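 active means cell killing above 50% in the first pass at 4 µM, then a duplicate retest at 5 µM averaging 50% or more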;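 further: plate controls were cells with TRAIL plus DMSO for no effect and medium-only wells lacking cells for full effect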
Platelet DG rel = modulates dense granule release in human platelets; human platelet-rich plasma, SFLLRN dense granule ATP release, luminescence; inhibition, %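 (compounds screened at 7.5 µM in platelet-rich plasma)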; 300,000 tested, 0.22% active; AID 1663;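 active means mean replicate score, as percent of positive control, at or above 50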
STAT3 blocker = STAT3 signaling inhibition; U3A cells, IL-6 STAT3-luciferase reporter, luminescence; host cell line lacks STAT1; inhibition, % at 5.5 µM; 190,000 tested, 0.89% active;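 active means inhibition above the mean inhibition across all screened compounds plus 3 SD, cut at about 44% in these data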;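 further: 0% = DMSO only wells and 100% = 100 µM nifuroxazide control wells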
STAT1 blocker = inhibitors of IFN-gamma induced STAT1 signaling; NIH 3T3 STAT1-luciferase reporter, luminescence; inhibition, % at 5.5 µM; 200,000 tested, 0.35% active;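 active means inhibition above a set limit, the mean inhibition across all tested compounds plus 3 SD, cut at about 34% in these data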;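 further: 0% = IFN-gamma with DMSO and 100% = IFN-gamma with 300 µM nifuroxazide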
PPC-1 tox = PPC-1 cell cytotoxicity; shares compounds with PPC-1+TRAIL kill; PPC-1 viability, ATPlite luminescence, overnight; cytotoxicity, % at 5 µM; 1,200 tested, 50% active; AID 1447;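 active means reconfirmed compounds whose average cytotoxicity reaches 50% or more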;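 further: 0% = DMSO-treated cells and 100% = wells holding medium but no cells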
* = called active by the depositor; . = no result shown. Rows were chosen to be rich in hits. Some 1.6% of all compounds tested hit in one or more screens of this group.

SMILES | C8 TRAIL sens | PPC-1+TRAIL kill | Platelet DG rel | STAT3 blocker | STAT1 blocker | PPC-1 tox
COc1ccc(C=NNc2nc3ccccc3s2)cc1 | 47 | . | . | . | . | .
CC1=CC(=O)C=CC1=Nc1ccc(N(C)C)cc1 | 16 | . | . | . | . | .
CC(=O)c1c(C)[nH]c(C(=O)Nc2ccc(C)cn2)c1C | 73* | 69* | -14 | 90* | 39* | 66*
CCNC(=O)C1(C)CCCN(Cc2noc(-c3c(C)noc3C)n2)C1 (centres undefined) | 7 | . | . | . | . | .
O=C(N/N=C/c1ccc([N+](=O)[O-])cc1)c1[nH]ncc1Br | 49 | 27 | 40 | 16 | -36 | 26
Cc1ccc2sc(NC(=O)CSc3nc(C)cc(C)c3C#N)nc2c1 | 70* | 65* | 24 | 33 | 8 | 62*
CCOC(=O)Nc1ccc(S(=O)(=O)NCCCN2CCOCC2)cc1 | -1 | 9 | -10 | 4 | 4 | 6
COc1ccc(N/N=C/c2c(C(=O)O)ccc3ccccc23)cc1 | -7 | 43 | 0 | . | . | 38
O=C1NC(c2ccccc2)=C(c2ccccc2)C1=O | -3 | 18 | . | -5 | 4 | .
CC(=O)c1c(C)[nH]c(C(=O)Nc2nc(C)cs2)c1C | 73* | 66* | 11 | 85* | 70* | 65*
NC(=O)c1ccsc1NC(=O)c1ccc2c(c1)CCCC2 | 85* | 78* | 22 | 36 | -43 | 76*
Cc1ccc(-c2cc(=O)c3cc(Cl)ccc3[nH]2)cc1 | . | 65* | -2 | . | -44 | 60*
CCOC(=O)[C@]12CCC=C1N(CCC1=CCCCC1)C(=O)[C@H](CC(=O)N1CCN(C(=O)c3ccco3)CC1)C2 | 2 | . | . | . | . | .
CC[n+]1c(/C=C2/C=C(C)CC(C)C2)sc2ccccc21 (centres undefined) | 5 | -9 | 7 | 19 | 29 | .
COC(=O)C1Cc2c([nH]c3ccccc23)C2CCC(=O)N12 (centres undefined) | -12 | . | . | . | . | .
CN(C(=O)CSc1nnc(NC2CCCCC2)s1)C1CCS(=O)(=O)C1 (centres undefined) | -5 | 21 | -2 | -3 | -5 | .
CC1CCCC(NC(=O)CCC(=O)N2CCOc3ccccc32)C1C (centres undefined) | -2 | . | -1 | . | . | .
Oc1ccccc1N=Nc1nc(-c2ccccc2)c(-c2ccccc2)[nH]1 | -1 | 21 | 5 | 9 | -4 | 23
CCOC(=O)C1(C)CCN1C(=O)c1cc(OC)ccc1Br (centres undefined) | 0 | . | . | . | . | .
O=C(NCc1ccco1)C1CC(=O)N(c2ccc(O)cc2)C1 (centres undefined) | 2 | -18 | -1 | 4 | -2 | 8
O=c1c(O)c(-c2cccs2)oc2ccc(Cl)cc12 | 11 | 2 | -4 | 22 | 2 | 6
CC(=O)Nc1ccc(S(=O)(=O)N(C)CC(=O)OC(C)C(=O)NC2(C#N)CCCCC2)cc1 (centres undefined) | -5 | . | . | . | . | .
O=C(Nc1nc2ccccc2[nH]1)c1ccccc1 | 84* | 62* | 49 | 40 | 6 | 60*
COc1ccc(NC(=O)O/N=C/c2c(C)nn(C(C)(C)C)c2C)cc1 | 27 | 72* | 7 | . | . | 74*
CCN(CC)C(=O)CSc1ncnc2c(-c3cccs3)nsc12 | 11 | 4 | . | -17 | -22 | 4
SMILES | C8 TRAIL sens | PPC-1+TRAIL kill | Platelet DG rel | STAT3 blocker | STAT1 blocker | PPC-1 tox
O=C(CSc1nc2[nH]c(=O)cc(O)c2s1)Nc1nncs1 | -7 | . | . | . | . | .
CSc1ccc(Cn2c(C)c(C(=O)NCc3cccs3)sc2=O)cc1 | 3 | . | . | . | . | .
CCN1C(=O)[C@H]2[C@@H](c3ccc(C)cc3)N[C@]3(CCCN(Cc4ccco4)C3=O)[C@H]2C1=O | -5 | . | . | . | . | .
Cc1cc(CNC(=O)Cc2ccccc2)c2ccccc2n1 | 10 | -14 | 1 | 4 | -23 | .
CCCOc1ccc(C(=O)Nc2ccc(NC(=O)c3cccs3)cc2)cc1 | -2 | . | 7 | . | . | .
CC1(C)CCCC2(C)C(OCCO)=CC(=O)C=C12 (centres undefined) | -10 | . | . | . | . | .
CCOC(=O)c1cnc(Nc2nc3ccccc3o2)nc1C | 88* | 81* | 17 | 96* | 45* | 79*
Cc1ccc(C(=O)Nc2nc(=O)n(C)s2)cc1 | 53* | 31 | -1 | 10 | -14 | 37
COc1ccc(-c2nc3ccccc3n2Cc2ccccc2)cc1 | 5 | 8 | 3 | 1 | -2 | .
CCOCCOC(=O)c1[nH]c2c(c1C)C(=O)CC(c1ccc(OC)c(OC)c1)C2 (centres undefined) | 0 | . | 1 | . | . | .
O=C(CCl)N=c1sccn1Cc1ccccc1Cl | 95* | 98* | -3 | . | . | 95*
O=C1/C(=C/c2ccc(N3CCOCC3)o2)SC(=Nc2ccccc2)N1CCc1c[nH]c2ccccc12 | 34 | -12 | 21 | 8 | 11 | -6
O=C(CCl)N=c1sccn1Cc1cccc2ccccc12 | 95* | 97* | 1 | 81* | 92* | 98*
O=C(Nc1ccc2c(c1)OCCO2)c1cncc(Br)c1 | 42 | 30 | 11 | 42 | -26 | 32
CCCCNc1nc2c(c(=O)n(C)c(=O)n2C)n1CCC | -1 | 13 | 22 | . | . | .
COc1ccc(-c2cn3cc(C)ccc3n2)cc1OC | 72* | 75* | 18 | 22 | -36 | 73*
COc1ccc(N2CC(C(=O)Nc3ccccc3C(=O)NCc3ccco3)CC2=O)cc1 (centres undefined) | -8 | 22 | -1 | -5 | -9 | .
Cc1cnc2nc(-c3ccccc3)ccc2c1 | -12 | . | . | . | . | .
C=C1C2=C(C(=O)N1OC)[C@@H](O)[C@@](C)(O)[C@@H](CCCCC)O2 | -6 | . | . | . | . | .
CCC(=O)Nc1sccc1C(=O)OC | 8 | -4 | -3 | 10 | 0 | -1
Cc1nnc(NC2=NCCC2)s1 | 15 | 16 | . | 0 | -8 | 8
COc1cc(/C=N/Nc2nn3cnnc3c3ccccc23)ccc1O | 78* | 79* | 23 | 58* | 36* | 77*
Cc1cc(N/C=C/C(=O)c2cccs2)ccc1F | 45 | 9 | 18 | -14 | -26 | .
COc1ccc(NC(=O)c2nc3ccccc3s2)cc1 | 46 | 36 | 10 | 42 | -69 | 39
C=CCNCc1cccn1-c1sc2c(c1C#N)CCCC2 | 12 | -3 | 1 | 0 | 7 | 8
SMILES | C8 TRAIL sens | PPC-1+TRAIL kill | Platelet DG rel | STAT3 blocker | STAT1 blocker | PPC-1 tox
CCN(CC(=O)Nc1c(C(=O)OC)[nH]c2ccc(Cl)cc12)c1ccc2c(c1)OCO2 | -4 | 4 | 1 | -10 | 2 | 12
COCc1c(C(=O)Nc2nc(C)cs2)oc2ccccc12 | -9 | 0 | 0 | -16 | -32 | .
CCCCn1nnnc1C(c1ccccc1)N1CCN(c2ncc(C(F)(F)F)cc2Cl)CC1 (centres undefined) | 19 | . | . | . | . | .
CC(C)(C)C(=O)Nc1cccc(-c2nc3ccccc3c(=O)o2)c1 | 59* | 52* | 14 | 33 | 26 | 53*
CC1CCc2nc3sc4c(c3c(N)c2C1)CCCC4 (centres undefined) | 39 | 22 | -7 | 15 | -24 | .
CCOC(=O)C[n+]1c(C)sc2ccc(OC)cc21 | -6 | 10 | -3 | 1 | 2 | 22
